# Inconclusive results are not listed. Calls of active or inactive are those of the source. The calls were made as follows: active = hit-call score of the fitted dose curve at least 0.9, where 1 is the maximum; inconclusive = response in the unintended direction; inactive = score below 0.9.
# What was measured:
# [1] = target: human Colony Stimulating Factor 1 Receptor (CSF1R), CSF1R (gene 1436) (UniProt P07333); experiment: NVS_ENZ_hCSF1R: NovaScreen (NVS) Enzymatic Assay for human Colony Stimulating Factor 1 Receptor (CSF1R) (AID 2283150)
# In short: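 Cell-free recombinant human CSF1R kinase with fluorescent substrate, product separated by electrophoretic mobility shift; read 1 h after dosing. Primary screen at 25 uM in duplicate, actives then in concentration-response up to 50 uM, relative to DMSO.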
# [2] = target: human Beta-secretase (BACE), BACE1 (gene 23621) (UniProt P56817); experiment: NVS_ENZ_hBACE: NovaScreen (NVS) Enzymatic Assay for human Beta-secretase (BACE) (AID 2283140);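 also: hits are inhibitors that reduce fluorescent substrate signal versus DMSO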
# In short: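 Cell-free fluorescence-intensity assay of recombinant BACE1 expressed in SF9 cells, read 1 hour after dosing. Loss of signal indicates reduced protease activity, fitted relative to DMSO negative control. Primary screen at 25 uM in duplicate; actives followed in concentration series.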
# [3] = target: human Acetylcholinesterase (AChE), ACHE (gene 43) (UniProt P22303); experiment: NVS_ENZ_hAChE: NovaScreen (NVS) Enzymatic Assay for human Acetylcholinesterase (AChE) (AID 2283129)
# In short: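 Cell-free colorimetric enzyme-activity assay; compounds read 0.33 hour after dosing, loss of signal vs DMSO baseline. Primary screen in duplicate at 25 uM single concentration, with active compounds retested in concentration series.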
# [4] = target: human Caspase 2 (CASP2), CASP2 (gene 835) (UniProt P42575); experiment: NVS_ENZ_hCASP2: NovaScreen (NVS) Enzymatic Assay for human Caspase 2 (CASP2) (AID 2283135)
# In short: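 E. coli-expressed enzyme in a cell-free protease assay, fluorescence read 1 h after dosing. Compounds at 25 uM in duplicate, with concentration-response up to 50 uM for hits; loss of signal against DMSO baseline.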
# [5] = target: human Esterase Plasma (ES), BCHE (gene 590) (UniProt P06276); experiment: NVS_ENZ_hES: NovaScreen (NVS) Enzymatic Assay for human Esterase Plasma (ES) (AID 2283157)
# In short: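 Esterase from human plasma, cell-free, colorimetric absorbance read 0.25 h after dosing. Screened at 25 uM in duplicate, with threshold-passing chemicals run in concentration-response up to 50 uM; loss of signal fitted versus DMSO.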
# [6] = target: human Ephrin type-A Receptor 2 (EphA2), EPHA2 (gene 1969) (UniProt P29317); experiment: NVS_ENZ_hEphA2: NovaScreen (NVS) Enzymatic Assay for human Ephrin type-A Receptor 2 (EphA2) (AID 2283155)
# In short: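 Cell-free recombinant EphA2 kinase with specific substrate, 1 h, fluorescence with electrophoretic mobility-shift separation of substrate and product. Primary screen at 25 uM in duplicate; hits retested in singleton concentration-response up to 50 uM, referenced to DMSO.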
# [7] = target: human AMP-activated Protein Kinase, alpha 1 (AMPKa1), PRKAA1 (gene 5562) (UniProt Q13131); experiment: NVS_ENZ_hAMPKa1: NovaScreen (NVS) Enzymatic Assay for human AMP-activated Protein Kinase, alpha 1 (AMPKa1) (AID 2283130)
# In short: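 Recombinant human AMPKα1 activity was measured cell-free by fluorescent substrate conversion with electrophoretic mobility-shift separation, 1 h after dosing. Duplicate single-point screening was at 25 uM; actives (≥30% inhibition) were retested in concentration-response up to 50 uM.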
# [8] = target: human Epidermal Growth Factor Receptor (EGFR), EGFR (gene 1956) (UniProt P00533); experiment: NVS_ENZ_hEGFR: NovaScreen (NVS) Enzymatic Assay for human Epidermal Growth Factor Receptor (EGFR) (AID 2283151)
# In short: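 Cell-free kinase assay, fluorescence plus electrophoretic mobility shift separating substrate and product, read 1 hour after dosing; loss of signal vs DMSO. Duplicate screen at 25 uM, then concentration-response to 50 uM.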
# rat CYP2B1, gene 24300 = experiment: NVS_ADME_rCYP2B1: NovaScreen (NVS) CYP450-related Enzyme Activity (ADME) Assay for rat CYP2B1 (AID 2283117)
# In short: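 Recombinant rat CYP2B1 with fluorogenic substrate, read at 0.75 h. Primary screen in duplicate at 10 uM; compounds meeting threshold (e.g., 30% inhibition) re-run in concentration-response up to 20 uM. Fitted against acetonitrile control.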
# rat CYP3A1, gene 25642 = experiment: NVS_ADME_rCYP3A1: NovaScreen (NVS) CYP450-related Enzyme Activity (ADME) Assay for rat CYP3A1 (AID 2283126)
# In short: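 Cell-free recombinant CYP assay with fluorescent substrate, read 0.5 h after dosing. Screened at 10 uM in duplicate, hits at up to 20 uM in concentration-response; loss of signal versus acetonitrile baseline.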
# [9] = target: rat CYP3A2, Cyp3a2 (gene 266682) (UniProt P05183); experiment: NVS_ADME_rCYP3A2: NovaScreen (NVS) CYP450-related Enzyme Activity (ADME) Assay for rat CYP3A2 (AID 2283128)
# In short: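 Cell-free rat CYP3A2 enzyme assay with fluorescent substrate, read 0.5 h after dosing. Primary duplicate screen at 10 uM; actives run in concentration-response up to 20 uM, relative to acetonitrile baseline.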
# [10] = target: human Casein Kinase 1-delta (CK1D), CSNK1D (gene 1453) (UniProt P48730); experiment: NVS_ENZ_hCK1D: NovaScreen (NVS) Enzymatic Assay for human Casein Kinase 1-delta (CK1D) (AID 2283148)
# In short: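 Recombinant human CK1-delta, cell-free; fluorescent substrate with electrophoretic mobility-shift separation of product, read 1 h after dosing. Single 25 uM duplicate screen, then concentration-response up to 50 uM; loss of signal vs DMSO.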
# [11] = target: human Elastase, ELANE (gene 1991) (UniProt P08246); experiment: NVS_ENZ_hElastase: NovaScreen (NVS) Enzymatic Assay for human Elastase (AID 2283153)
# In short: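 Cell-free elastase from human neutrophils, 1.5 h after dosing, activity read by absorbance. Primary screen in duplicate at 25 uM; hits (e.g., 30% inhibition) rerun in singleton concentration-response up to 50 uM, fitted versus DMSO.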
# Sequence of human Casein Kinase 1-delta (CK1D), CSNK1D (gene 1453) (P48730 whole entry, looked up): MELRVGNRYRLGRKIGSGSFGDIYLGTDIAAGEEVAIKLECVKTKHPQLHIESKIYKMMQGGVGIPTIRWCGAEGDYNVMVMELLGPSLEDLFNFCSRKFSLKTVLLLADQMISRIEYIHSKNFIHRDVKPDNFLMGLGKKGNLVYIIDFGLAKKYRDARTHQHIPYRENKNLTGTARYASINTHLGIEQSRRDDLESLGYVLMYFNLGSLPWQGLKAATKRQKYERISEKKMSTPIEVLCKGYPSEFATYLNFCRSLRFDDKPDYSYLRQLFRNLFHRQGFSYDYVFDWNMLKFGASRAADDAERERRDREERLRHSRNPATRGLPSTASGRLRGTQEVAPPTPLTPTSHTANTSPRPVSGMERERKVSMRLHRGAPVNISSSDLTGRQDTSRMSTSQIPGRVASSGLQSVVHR
# Sequence of human Esterase Plasma (ES), BCHE (gene 590) (P06276 whole entry, looked up): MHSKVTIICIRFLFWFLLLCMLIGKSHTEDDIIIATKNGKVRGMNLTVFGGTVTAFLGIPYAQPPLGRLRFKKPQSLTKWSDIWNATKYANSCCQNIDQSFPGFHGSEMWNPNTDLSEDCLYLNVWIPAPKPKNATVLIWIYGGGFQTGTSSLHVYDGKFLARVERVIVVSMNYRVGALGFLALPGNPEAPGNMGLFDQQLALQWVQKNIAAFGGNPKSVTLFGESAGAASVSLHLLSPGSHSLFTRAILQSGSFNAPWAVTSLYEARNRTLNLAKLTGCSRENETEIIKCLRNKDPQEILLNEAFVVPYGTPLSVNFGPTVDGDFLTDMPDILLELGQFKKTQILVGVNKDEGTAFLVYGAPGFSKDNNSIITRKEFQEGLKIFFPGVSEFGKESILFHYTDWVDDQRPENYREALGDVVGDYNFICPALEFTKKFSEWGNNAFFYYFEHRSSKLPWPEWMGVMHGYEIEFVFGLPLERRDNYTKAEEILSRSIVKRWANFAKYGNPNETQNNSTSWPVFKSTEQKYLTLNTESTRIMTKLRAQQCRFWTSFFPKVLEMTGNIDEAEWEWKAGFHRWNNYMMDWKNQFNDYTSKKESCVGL
# Sequence of human Elastase, ELANE (gene 1991) (P08246 whole entry, looked up): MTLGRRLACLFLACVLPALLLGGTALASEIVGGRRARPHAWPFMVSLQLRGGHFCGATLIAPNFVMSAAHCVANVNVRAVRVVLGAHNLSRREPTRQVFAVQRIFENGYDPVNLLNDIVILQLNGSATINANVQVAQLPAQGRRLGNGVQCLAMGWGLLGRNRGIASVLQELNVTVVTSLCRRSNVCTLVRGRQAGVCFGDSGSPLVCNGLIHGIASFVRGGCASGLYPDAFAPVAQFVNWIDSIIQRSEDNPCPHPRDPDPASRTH
# Sequence of human Acetylcholinesterase (AChE), ACHE (gene 43) (P22303 whole entry, looked up): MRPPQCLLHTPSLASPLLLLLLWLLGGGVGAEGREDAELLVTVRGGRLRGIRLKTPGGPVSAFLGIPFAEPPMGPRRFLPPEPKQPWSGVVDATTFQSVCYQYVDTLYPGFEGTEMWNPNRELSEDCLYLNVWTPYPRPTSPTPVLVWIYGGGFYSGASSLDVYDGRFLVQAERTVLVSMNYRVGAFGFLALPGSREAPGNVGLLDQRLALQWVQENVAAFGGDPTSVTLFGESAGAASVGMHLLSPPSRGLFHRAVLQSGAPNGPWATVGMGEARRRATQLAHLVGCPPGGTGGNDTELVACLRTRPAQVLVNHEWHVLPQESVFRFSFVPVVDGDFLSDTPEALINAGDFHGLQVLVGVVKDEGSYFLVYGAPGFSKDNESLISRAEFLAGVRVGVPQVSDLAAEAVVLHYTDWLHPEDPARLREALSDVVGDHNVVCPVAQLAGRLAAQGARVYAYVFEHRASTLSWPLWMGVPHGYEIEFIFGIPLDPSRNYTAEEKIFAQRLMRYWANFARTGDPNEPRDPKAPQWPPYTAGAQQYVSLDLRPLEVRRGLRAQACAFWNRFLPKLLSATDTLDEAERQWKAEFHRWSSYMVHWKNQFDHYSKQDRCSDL
# Sequence of human AMP-activated Protein Kinase, alpha 1 (AMPKa1), PRKAA1 (gene 5562) (Q13131 whole entry, looked up): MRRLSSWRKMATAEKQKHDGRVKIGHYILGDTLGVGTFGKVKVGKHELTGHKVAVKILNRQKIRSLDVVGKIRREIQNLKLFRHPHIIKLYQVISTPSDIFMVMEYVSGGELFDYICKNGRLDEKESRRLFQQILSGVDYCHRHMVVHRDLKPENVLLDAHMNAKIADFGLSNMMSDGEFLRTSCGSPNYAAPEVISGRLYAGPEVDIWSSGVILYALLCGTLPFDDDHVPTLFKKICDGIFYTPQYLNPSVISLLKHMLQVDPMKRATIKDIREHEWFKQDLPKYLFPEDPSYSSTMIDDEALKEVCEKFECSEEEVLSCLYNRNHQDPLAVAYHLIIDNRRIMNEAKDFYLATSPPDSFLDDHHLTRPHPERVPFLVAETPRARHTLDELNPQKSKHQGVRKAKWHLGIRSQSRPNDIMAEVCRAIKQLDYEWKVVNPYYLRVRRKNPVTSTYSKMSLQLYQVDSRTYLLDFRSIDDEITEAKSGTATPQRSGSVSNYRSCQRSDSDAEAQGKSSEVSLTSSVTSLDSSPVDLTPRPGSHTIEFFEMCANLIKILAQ
# Sequence of rat CYP3A2, Cyp3a2 (gene 266682) (P05183 whole entry, looked up): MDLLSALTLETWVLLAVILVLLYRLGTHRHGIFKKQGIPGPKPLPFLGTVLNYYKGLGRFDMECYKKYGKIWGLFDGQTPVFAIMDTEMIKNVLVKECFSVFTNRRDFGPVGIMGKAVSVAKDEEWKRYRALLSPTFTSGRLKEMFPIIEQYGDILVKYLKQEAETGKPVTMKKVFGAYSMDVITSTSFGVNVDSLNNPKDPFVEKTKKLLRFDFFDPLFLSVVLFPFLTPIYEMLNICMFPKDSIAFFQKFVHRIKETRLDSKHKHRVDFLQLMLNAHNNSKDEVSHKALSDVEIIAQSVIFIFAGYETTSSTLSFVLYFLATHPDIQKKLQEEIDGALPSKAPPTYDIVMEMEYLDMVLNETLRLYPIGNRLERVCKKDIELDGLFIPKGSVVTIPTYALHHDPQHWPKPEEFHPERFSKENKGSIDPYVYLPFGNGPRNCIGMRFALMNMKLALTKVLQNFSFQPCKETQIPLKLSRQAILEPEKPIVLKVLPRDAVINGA
# Sequence of human Epidermal Growth Factor Receptor (EGFR), EGFR (gene 1956) (P00533 whole entry, looked up): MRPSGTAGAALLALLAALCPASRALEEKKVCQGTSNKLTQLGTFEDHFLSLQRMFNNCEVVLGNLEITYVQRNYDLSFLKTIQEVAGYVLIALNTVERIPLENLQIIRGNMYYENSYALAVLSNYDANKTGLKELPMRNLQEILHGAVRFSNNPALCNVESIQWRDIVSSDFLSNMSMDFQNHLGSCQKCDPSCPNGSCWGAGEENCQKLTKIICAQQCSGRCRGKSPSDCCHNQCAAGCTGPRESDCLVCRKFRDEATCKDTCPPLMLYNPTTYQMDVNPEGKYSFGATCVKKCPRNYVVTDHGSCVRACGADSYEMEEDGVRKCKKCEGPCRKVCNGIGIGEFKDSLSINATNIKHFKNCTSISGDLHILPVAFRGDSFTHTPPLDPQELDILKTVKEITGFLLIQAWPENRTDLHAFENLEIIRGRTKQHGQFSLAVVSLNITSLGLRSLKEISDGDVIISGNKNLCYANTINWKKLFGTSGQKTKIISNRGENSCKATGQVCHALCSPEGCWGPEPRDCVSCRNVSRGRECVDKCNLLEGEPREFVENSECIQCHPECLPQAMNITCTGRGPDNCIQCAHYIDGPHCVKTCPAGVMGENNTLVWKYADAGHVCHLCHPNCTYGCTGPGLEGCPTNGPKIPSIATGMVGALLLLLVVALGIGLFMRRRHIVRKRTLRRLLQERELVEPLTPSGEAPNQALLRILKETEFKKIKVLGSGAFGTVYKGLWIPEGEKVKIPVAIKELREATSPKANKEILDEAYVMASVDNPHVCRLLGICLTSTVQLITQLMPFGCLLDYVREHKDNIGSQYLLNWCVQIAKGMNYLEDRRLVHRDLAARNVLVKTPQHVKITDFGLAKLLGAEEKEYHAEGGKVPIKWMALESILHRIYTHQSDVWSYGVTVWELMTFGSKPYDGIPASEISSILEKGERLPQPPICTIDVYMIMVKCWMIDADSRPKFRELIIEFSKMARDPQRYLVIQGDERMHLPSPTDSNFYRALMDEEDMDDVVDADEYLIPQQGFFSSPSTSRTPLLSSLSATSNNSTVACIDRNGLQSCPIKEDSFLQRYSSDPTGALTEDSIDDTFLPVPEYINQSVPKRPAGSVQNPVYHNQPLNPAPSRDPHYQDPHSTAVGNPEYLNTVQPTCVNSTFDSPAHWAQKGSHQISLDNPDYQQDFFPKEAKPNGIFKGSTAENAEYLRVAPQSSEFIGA
# Sequence of human Beta-secretase (BACE), BACE1 (gene 23621) (P56817 whole entry, looked up): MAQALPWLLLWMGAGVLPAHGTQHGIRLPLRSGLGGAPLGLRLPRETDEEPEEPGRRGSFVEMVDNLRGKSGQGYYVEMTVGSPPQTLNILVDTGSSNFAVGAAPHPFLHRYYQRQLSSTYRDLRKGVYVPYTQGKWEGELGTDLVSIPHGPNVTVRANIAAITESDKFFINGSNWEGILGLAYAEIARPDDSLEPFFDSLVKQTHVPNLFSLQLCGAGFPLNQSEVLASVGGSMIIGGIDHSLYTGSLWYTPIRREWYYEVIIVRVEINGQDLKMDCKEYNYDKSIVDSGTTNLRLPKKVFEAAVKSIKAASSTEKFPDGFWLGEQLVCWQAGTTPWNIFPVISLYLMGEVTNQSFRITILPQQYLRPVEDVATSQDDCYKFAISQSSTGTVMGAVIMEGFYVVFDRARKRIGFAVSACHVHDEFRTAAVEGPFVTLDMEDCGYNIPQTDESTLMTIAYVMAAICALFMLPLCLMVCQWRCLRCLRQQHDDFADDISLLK
compound,measurement,setting,value
CCC(C)(C)c1ccc(O)cc1,outcome,[1],inactive
NNC(N)=S,outcome,[2],inactive
CCCCN(CCCC)SN(C)C(=O)Oc1cccc2c1OC(C)(C)C2,AC50,[3],1.31 µM (active)
same,outcome,[4],inactive
same,outcome,[5],inactive
O=P(Oc1ccccc1)(Oc1ccccc1)Oc1ccccc1,outcome,[6],inactive
O=P1(N(CCCl)CCCl)NCCCO1 (stereo not given),outcome,[7],inactive
same,outcome,[8],inactive
same,outcome,[5],inactive
CO/N=C(/C(=O)OC)c1ccccc1COc1ccccc1C,outcome,"rat CYP2B1, gene 24300",inactive
same,AC50,"rat CYP3A1, gene 25642",6.96 µM (active)
same,AC50,[9],6.28 µM (active)
O=[N+]([O-])c1ccccc1,outcome,[10],inactive
c1ccc(OP(Oc2ccccc2)Oc2ccccc2)cc1,outcome,[10],inactive
same,AC50,[11],37 µM (active)

# — PubChem BioAssay (EPA / NIEHS)
